Assay results as given in the supplement of paper PMC12645437, “Orthogonal IMiD-Degron Pairs Induce Selective Protein Degradation in Cells” (ACS Chemical Biology, 2025).
The full ranking holds about 8,300 sequences; the median of “log2 fold change of degron read counts, EGFP-low vs EGFP+ sorted cells (limma voom), compound-induced degradation” is about -1.1, and the highest 2% start at about 3.2. The full list was thinned out, with the highest values kept by preference.

T1: CRBN, Q96SW2
T1 chain: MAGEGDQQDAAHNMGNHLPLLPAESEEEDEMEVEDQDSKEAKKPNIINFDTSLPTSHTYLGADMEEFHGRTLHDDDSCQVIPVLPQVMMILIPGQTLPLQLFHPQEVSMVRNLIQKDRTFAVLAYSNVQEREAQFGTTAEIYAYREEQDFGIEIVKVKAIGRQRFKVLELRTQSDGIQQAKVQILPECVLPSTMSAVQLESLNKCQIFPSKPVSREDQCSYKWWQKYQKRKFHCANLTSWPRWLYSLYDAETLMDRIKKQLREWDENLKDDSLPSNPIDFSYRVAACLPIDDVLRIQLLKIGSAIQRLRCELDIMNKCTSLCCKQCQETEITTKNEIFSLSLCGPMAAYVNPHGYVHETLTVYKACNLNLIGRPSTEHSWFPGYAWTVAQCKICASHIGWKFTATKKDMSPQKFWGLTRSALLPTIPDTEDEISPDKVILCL


Molecular target: T1, CRBN, Q96SW2
Test: log2 fold change of degron read counts, EGFP-low vs EGFP+ sorted cells (limma voom), compound-induced degradation; higher = more compound-induced degradation of the degron-EGFP fusion; degrons are variants of IKZF1/3 zinc finger 2; compound dose not given here
Details: Jurkat, 18 h
[1] = compound: compound 19 (5-tert-butyl-thalidomide)
[2] = compound: compound 22 (5-morpholino-thalidomide)
[3] = compound: compound 33 (diphenyl IMiD analogue)
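Also: pooled lentiviral library of zinc finger degron-EGFP fusions in mCherry-positive Jurkat cells, FACS-sorted after compound exposure, with degron abundance counted by next-generation sequencing.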

Row | Sequence | log2 fold change of degron read counts [1] | log2 fold change of degron read counts [2] | log2 fold change of degron read counts [3] | log2 fold change of degron read counts (compound: thalidomide)
1 | FFCEICGHRFTQKGNLLRHIKL [46F_47F_49E_50I_52G_53H_54R_55F_67L_, Q9UKT9] | -1.06 | -1.44 | -1.47 | -1.72
2 | FDCPICGAVFTQKGNLLRHIKL [46F_47D_49P_50I_52G_53A_54V_55F_67L_, Q9UKT9] | 0.604 | 0.176 | 1.99 | 1.81
3 | FTCEVCGAPFTQKGNLLRHIKL [46F_47T_49E_50V_52G_53A_54P_55F_67L_, Q9UKT9] | 2.16 | 3.25 | 1.81 | 2.71
4 | FFCEVCGADFTQKGNLLRHIKL [46F_47F_49E_50V_52G_53A_54D_55F_67L_, Q9UKT9] | -0.0497 | 0.23 | -0.854 | -0.804
5 | FDCEVCGAPFTQKGNLLRHIKL [46F_47D_49E_50V_52G_53A_54P_55F_67L_, Q9UKT9] | 0.668 | -1.2 | -1.15 | -0.746
6 | FHCEVCGAPFTQKGNLLRHIKL [46F_47H_49E_50V_52G_53A_54P_55F_67L_, Q9UKT9] | 3.54 | 3.17 | 2.03 | 1.38
7 | FACEVCGAPFTQKGNLLRHIKL [46F_47A_49E_50V_52G_53A_54P_55F_67L_, Q9UKT9] | 3.19 | 1.62 | -0.375 | 0.871
8 | FNCEVCGAPFTQKGNLLRHIKL [46F_47N_49E_50V_52G_53A_54P_55F_67L_, Q9UKT9] | 2.7 | 1.8 | 0.0261 | 0.847
9 | FTCNVCGAPFTQKGNLLRHIKL [46F_47T_49N_50V_52G_53A_54P_55F_67L_, Q9UKT9] | 0.145 | 1.49 | 0.972 | 1.51
10 | FICEVCGAPFTQKGNLLRHIKL [46F_47I_49E_50V_52G_53A_54P_55F_67L_, Q9UKT9] | 2.03 | 3.48 | 2.78 | 3.17
11 | FSCEVCGAPFTQKGNLLRHIKL [46F_47S_49E_50V_52G_53A_54P_55F_67L_, Q9UKT9] | 2.89 | 2.01 | 0.358 | 1.1
12 | FFCEVCGAPFTQKGNLLRHIKL [46F_47F_49E_50V_52G_53A_54P_55F_67L_, Q9UKT9] | 4 | 3.18 | 1.98 | 1.73
13 | FCCNVCGAPFTQKGNLLRHIKL [46F_47C_49N_50V_52G_53A_54P_55F_67L_, Q9UKT9] | 1.3 | 0.686 | -0.00676 | 0.263
14 | FMCDVCGACFTQKGNLLRHIKL [46F_47M_49D_50V_52G_53A_54C_55F_67L_, Q9UKT9] | -1.81 | -1.41 | 0.979 | -1.1
15 | FICNQCGAEFTQKGNLLRHIKL [46F_47I_49N_50Q_52G_53A_54E_55F_67L_, Q9UKT9] | -3.37 | -3.09 | -2.19 | -1.75
16 | FHCEICGAWFTQKGNLLRHIKL [46F_47H_49E_50I_52G_53A_54W_55F_67L_, Q9UKT9] | -0.982 | -1.57 | -0.784 | -2.02
17 | FQCEVCGAPFTQKGNLLRHIKL [46F_47Q_49E_50V_52G_53A_54P_55F_67L_, Q9UKT9] | 3.05 | 3.49 | 1.41 | 3.53
18 | FWCEVCGAPFTQKGNLLRHIKL [46F_47W_49E_50V_52G_53A_54P_55F_67L_, Q9UKT9] | 3.08 | 2.92 | 1.89 | 1.01
19 | FYCEVCGAPFTQKGNLLRHIKL [46F_47Y_49E_50V_52G_53A_54P_55F_67L_, Q9UKT9] | 3.69 | 3.45 | 2.63 | 1.63
20 | FCCEVCGAPFTQKGNLLRHIKL [46F_47C_49E_50V_52G_53A_54P_55F_67L_, Q9UKT9] | 3.23 | 2.09 | 0.726 | 1.26
21 | FVCEVCGAPFTQKGNLLRHIKL [46F_47V_49E_50V_52G_53A_54P_55F_67L_, Q9UKT9] | 2.23 | 3.61 | 2.24 | 3.07
22 | FRCEVCGADFTQKGNLLRHIKL [46F_47R_49E_50V_52G_53A_54D_55F_67L_, Q9UKT9] | -1.68 | -1.6 | 1.33 | 0.331
23 | FLCEVCGAPFTQKGNLLRHIKL [46F_47L_49E_50V_52G_53A_54P_55F_67L_, Q9UKT9] | 2.39 | 2.45 | 2.33 | 2.97
24 | FRCEVCGAPFTQKGNLLRHIKL [46F_47R_49E_50V_52G_53A_54P_55F_67L_, Q9UKT9] | 3.45 | 3.6 | 3.39 | 3.62
25 | FGCEVCGAPFTQKGNLLRHIKL [46F_47G_49E_50V_52G_53A_54P_55F_67L_, Q9UKT9] | 0.82 | -0.556 | -1.51 | -1.08
26 | FQCNQCGANFTQKGNLLRHIKL [46F_47Q_49N_50Q_52G_53A_54N_55F_67L_, Q9UKT9] | -2.24 | -1.57 | -1.76 | -0.0144
27 | FSCDQCGALFTQKGNLLRHIKL [46F_47S_49D_50Q_52G_53A_54L_55F_67L_, Q9UKT9] | -2.6 | -3.3 | -0.185 | -3.02
28 | FNCSVCGHNFTQKGNLLRHIKL [46F_47N_49S_50V_52G_53H_54N_55F_67L_, Q9UKT9] | -2.71 | -4.15 | -3.1 | -2.83
